In PubChem BioAssay (EPA / NIEHS) one finds outcome and AC50 data, which are given here for seven compounds.

Read-out in experiment [1]: Interleukin-8 (IL8), CXCL8 (gene 3576)
The experiment can be described thus: BSK_CASM3C_IL8: BioMAP Diversity Plus: CASM3C Assay for Interleukin-8 (IL8) Biomarker Activity (AID 2283042).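 Further: IL-8 protein level quantified by ELISA.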 The settings on record: primary human coronary artery smooth muscle cells; actives raise or lower the signal.

Read-out in experiment [2]: Human Leukocyte Antigen - DR isotype (HLADR), HLA-DRA (gene 3122)
The experiment is described as follows: BSK_CASM3C_HLADR: BioMAP Diversity Plus: CASM3C Assay for Human Leukocyte Antigen - DR isotype (HLADR) Biomarker Activity (AID 2283043).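 Further: cell-surface HLA-DR protein level quantified by ELISA.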 The settings on record: primary human coronary artery smooth muscle cells; actives raise or lower the signal.

Read-out in experiment [3]: Macrophage colony-stimulating factor (MCSF), CSF1 (gene 1435)
The experiment is described as follows: BSK_CASM3C_MCSF: BioMAP Diversity Plus: CASM3C Assay for Macrophage colony-stimulating factor (MCSF) Biomarker Activity (AID 2283044).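 Further: M-CSF protein amount quantified by ELISA after 24 h exposure.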 The settings on record: primary human coronary artery smooth muscle cells; actives raise or lower the signal.

Read-out in experiment [4]: Low-density lipoprotein receptor (LDLR), LDLR (gene 3949)
The experiment is described as follows: BSK_CASM3C_LDLR: BioMAP Diversity Plus: CASM3C Assay for Low-density lipoprotein receptor (LDLR) Biomarker Activity (AID 2283045).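 Further: LDLR protein level on the cell surface quantified by ELISA.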 The settings on record: primary human coronary artery smooth muscle cells; actives raise or lower the signal.

Read-out in experiment [5]: Monocyte Chemoattractant Protein-1 (MCP1), CCL2 (gene 6347)
The experiment can be described thus: BSK_CASM3C_MCP1: BioMAP Diversity Plus: CASM3C Assay for Monocyte Chemoattractant Protein-1 (MCP1) Biomarker Activity (AID 2283046).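 Further: MCP-1 level quantified by ELISA 24 h after dosing.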 The settings on record: primary human coronary artery smooth muscle cells; actives raise or lower the signal.

Experiment [6] can be described thus: BSK_CASM3C_Proliferation: Cell Proliferation Assessment in the BioMAP Diversity Plus: CASM3C Assay (AID 2283047).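 Further: sulforhodamine B total protein stain as relative cell number at 560 nm; sub-confluent cells exposed 48 h before staining; fitted both ways against DMSO so gain or loss of cell number.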 The settings on record: primary human coronary artery smooth muscle cells.
Read-out in experiment [7]: Monokine induced gamma interferon (MIG), CXCL9 (gene 4283)
The experiment can be described thus: BSK_CASM3C_MIG: BioMAP Diversity Plus: CASM3C Assay for Monokine induced gamma interferon (MIG) Biomarker Activity (AID 2283048).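 Further: MIG protein level measured by ELISA.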 The settings on record: primary human coronary artery smooth muscle cells; actives raise or lower the signal.

Read-out in experiment [8]: serum amyloid A (SAA), SAA1 (gene 6288)
The experiment is described as follows: BSK_CASM3C_SAA: BioMAP Diversity Plus: CASM3C Assay for serum amyloid A (SAA) Biomarker Activity (AID 2283049).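 Further: SAA protein level quantified by ELISA.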 The settings on record: primary human coronary artery smooth muscle cells; actives raise or lower the signal.

Experiment [9] is described as follows: BSK_CASM3C_SRB: Viability Assessment in the BioMAP Diversity Plus: CASM3C Assay (AID 2283050).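 Further: total protein by SRB staining as cytotoxicity measure in parallel cultures.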 The settings on record: primary human coronary artery smooth muscle cells.
Read-out in experiment [10]: Thrombomodulin, THBD (gene 7056)
The experiment is described as follows: BSK_CASM3C_Thrombomodulin: BioMAP Diversity Plus: CASM3C Assay for Thrombomodulin Biomarker Activity (AID 2283051).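 Further: thrombomodulin protein level measured by ELISA 24 h after dosing.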 The settings on record: primary human coronary artery smooth muscle cells; actives raise or lower the signal.

Read-out in experiment [11]: Tissue Factor, F3 (gene 2152)
The experiment is described as follows: BSK_CASM3C_TissueFactor: BioMAP Diversity Plus: CASM3C Assay for Tissue Factor Biomarker Activity (AID 2283052).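 Further: cell surface tissue factor protein level read by ELISA.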 The settings on record: primary human coronary artery smooth muscle cells; actives raise or lower the signal.

Read-out in experiment [12]: Interferon-gamma inducible Protein 10 (IP10), CXCL10 (gene 3627)
The experiment can be described thus: BSK_hDFCGF_IP10: BioMAP Diversity Plus: hDFCGF Assay for Interferon-gamma inducible Protein 10 (IP10) Biomarker Activity (AID 2283053). The settings on record: primary human foreskin fibroblasts; actives raise or lower the signal. Put shortly:
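Human foreskin fibroblast primary cells (hDFCGF system) were dosed with chemical and assayed at 24 h; IP-10 measured by ELISA. Activity fitted bidirectionally relative to DMSO negative control as baseline.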

Read-out in experiment [13]: Urokinase-type plasminogen activator receptor (uPAR), PLAUR (gene 5329)
The experiment can be described thus: BSK_CASM3C_uPAR: BioMAP Diversity Plus: CASM3C Assay for Urokinase-type plasminogen activator receptor (uPAR) Biomarker Activity (AID 2283054).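 Further: cell-surface uPAR protein level quantified by ELISA.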 The settings on record: primary human coronary artery smooth muscle cells; actives raise or lower the signal.

Read-out in experiment [14]: Vascular cell adhesion molecule 1 (VCAM1), VCAM1 (gene 7412)
The experiment is described as follows: BSK_CASM3C_VCAM1: BioMAP Diversity Plus: CASM3C Assay for Vascular cell adhesion molecule 1 (VCAM1) Biomarker Activity (AID 2283055).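 Further: VCAM-1 protein level quantified by ELISA on the cells.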 The settings on record: primary human coronary artery smooth muscle cells; actives raise or lower the signal.

Read-out in experiment [15]: Collagen III, COL3A1 (gene 1281)
The experiment is described as follows: BSK_hDFCGF_CollagenIII: BioMAP Diversity Plus: hDFCGF Assay for Collagen III Biomarker Activity (AID 2283056). The settings on record: primary human foreskin fibroblasts; actives raise or lower the signal. A digest of the protocol:
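Response relative to DMSO, fitted in both directions, reflects ELISA-measured collagen III in human primary skin fibroblasts 24 h after compound addition.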

Read-out in experiment [16]: Epidermal growth factor receptor (EGFR), EGFR (gene 1956)
The experiment is described as follows: BSK_hDFCGF_EGFR: BioMAP Diversity Plus: hDFCGF Assay for Epidermal growth factor receptor (EGFR) Biomarker Activity (AID 2283057). The settings on record: primary human foreskin fibroblasts; actives raise or lower the signal. Put shortly:
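Primary human foreskin fibroblasts were exposed to compound for 24 h, after which cell-surface EGFR was quantified by ELISA. Activity was fitted bidirectionally against the DMSO negative control as baseline.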

Read-out in experiment [17]: Interleukin-8 (IL8), CXCL8 (gene 3576)
The experiment is described as follows: BSK_hDFCGF_IL8: BioMAP Diversity Plus: hDFCGF Assay for Interleukin-8 (IL8) Biomarker Activity (AID 2283058). The settings on record: primary human foreskin fibroblasts; actives raise or lower the signal. A digest of the protocol:
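Fibroblast monolayers (human foreskin, hDFCGF) received test chemical for 24 h before ELISA detection of IL-8; either increases or decreases relative to DMSO count as activity.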

Experiment [18] can be described thus: BSK_hDFCGF_Proliferation: Cell Proliferation Assessment in the BioMAP Diversity Plus: hDFCGF Assay (AID 2283059).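 Further: curves fitted for both rise and fall of signal versus DMSO baseline.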 The settings on record: primary human foreskin fibroblasts. Put shortly: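 Steps: dose primary human dermal fibroblasts (foreskin); […] fix in 10% TCA; stain with 0.1% SRB; read 560 nm; fit gain or loss of signal against DMSO.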
Read-out in experiment [19]: Macrophage colony-stimulating factor (MCSF), CSF1 (gene 1435)
The experiment is described as follows: BSK_hDFCGF_MCSF: BioMAP Diversity Plus: hDFCGF Assay for Macrophage colony-stimulating factor (MCSF) Biomarker Activity (AID 2283060). The settings on record: primary human foreskin fibroblasts; actives raise or lower the signal. A digest of the protocol: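 fibroblasts (human foreskin, primary), 24 h post-dose; M-CSF by ELISA; bidirectional fit, DMSO = baseline.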

The nature of experiment [20]: BSK_hDFCGF_SRB: Viability Assessment in the BioMAP Diversity Plus: hDFCGF Assay (AID 2283061).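 Further: cells exposed to compound for 24 h before the read.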 The settings on record: primary human foreskin fibroblasts. A digest of the protocol:
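SRB-based viability read on primary human skin fibroblasts at 24 h: TCA fixation, 0.1% dye, 560 nm. Gain or loss of signal is fitted against the DMSO negative control.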

Molecules are shown by their SMILES. Active and inactive are the calls of the source. How the source made its calls: active means hit-call score of the fitted dose curve at least 0.9, where 1 is the maximum; inactive means score below 0.9.

For the compound `CC1(C)C(=O)NC(=O)N1CO`, the outcome in [1], in experiment [2], in experiment [3], in experiment [4], in [5] and in experiment [6] was inactive. For the same compound, the outcome in experiment [7], in experiment [8], in experiment [9], in [10], in experiment [11] and in experiment [12] was inactive. Further, the result in experiment [13], in experiment [14], in experiment [15], in experiment [16], in experiment [17] and in [18] was inactive. Further, the outcome in [19] and in experiment [20] was inactive.

`O=NO`: the result in [1], in experiment [2], in experiment [3], in experiment [4], in [5] and in experiment [6] was inactive. Also, the result in [7], in experiment [8], in experiment [9], in [10], in experiment [11] and in experiment [12] was inactive. Also, the outcome in experiment [13], in [14], in experiment [15], in experiment [16], in [17] and in experiment [18] was inactive. In addition, the outcome in experiment [19] and in experiment [20] was inactive.

For `CC(=O)OC1CC(C)OC(C)O1` (stereo not given), the outcome in experiment [1], in [2], in experiment [3], in experiment [4], in [5] and in [6] was inactive. The result in experiment [7], in [8], in experiment [9], in experiment [10], in experiment [11] and in experiment [12] was inactive. For the same compound, the outcome in [13], in experiment [14], in [15], in experiment [16], in experiment [17] and in experiment [18] was inactive. The result in [19] and in experiment [20] was inactive.

Turning to `Cn1cnc2c1c(=O)[nH]c(=O)n2C`, the result in experiment [1], in experiment [2], in experiment [3], in experiment [4], in experiment [5] and in [6] was inactive. The outcome in experiment [7], in [8], in experiment [9], in [10], in experiment [11] and in [12] was inactive. In addition, the result in experiment [13], in [14], in [15], in experiment [16], in experiment [17] and in [18] was inactive. Moreover, the result in experiment [19] and in [20] was inactive.

For the compound `CC(N)=O`, the result in experiment [1], in [2], in experiment [3], in experiment [4], in experiment [5] and in experiment [6] was inactive. Moreover, the outcome in [7], in experiment [8], in experiment [9], in experiment [10], in experiment [11] and in experiment [12] was inactive. The result in experiment [13], in [14], in experiment [15], in experiment [16], in experiment [17] and in [18] was inactive. Further, the outcome in experiment [19] and in [20] was inactive.

For `CC(=O)OCC(COC(C)=O)OC(C)=O`, the outcome in experiment [1], in experiment [2], in experiment [3], in [4], in experiment [5] and in experiment [6] was inactive. For the same compound, the outcome in experiment [7], in experiment [8], in experiment [9], in experiment [10], in experiment [11] and in experiment [12] was inactive. For the same compound, the outcome in [13], in experiment [14], in experiment [15], in experiment [16], in [17] and in [18] was inactive. In addition, the result in experiment [19] and in [20] was inactive.

For `CC(COCC(C)OC(=O)c1ccccc1)OC(=O)c1ccccc1` (stereo not given), the outcome in [1], in experiment [2], in experiment [3], in [4], in experiment [5] and in experiment [6] was inactive. Moreover, the result in experiment [7], in [8], in experiment [9], in experiment [10], in [11] and in experiment [12] was inactive. For the same compound, the outcome in experiment [13], in experiment [14], in [15], in [16], in [17] and in experiment [19] was inactive. The outcome in [20] was inactive. Further, the AC50 in [18] was 33.7 µM (active).

As usually defined, the AC50 is the midpoint of the concentration-response curve, whichever way the signal moves.
